Measured values taken from PubChem BioAssay (EPA / NIEHS).
Some compounds were tested as several samples or in several runs, with calls that do not always agree. The source made the active and inactive calls. How the source made its calls: active means hit-call score of the fitted dose curve at least 0.9, where 1 is the maximum; inactive means score below 0.9.

Columns and labels:
[1] = read-out: Human Leukocyte Antigen - DR isotype (HLADR), HLA-DRA (gene 3122); assay: BSK_BE3C_HLADR: BioMAP Diversity Plus: BE3C Assay for Human Leukocyte Antigen - DR isotype (HLADR) Biomarker Activity (AID 2283032); details: primary human bronchial epithelial cells; actives raise or lower the signal
Outline: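 Human primary bronchial epithelial cells (BE3C system) exposed to compound for 24 hours; cell-surface HLA-DR measured by ELISA, fitted bidirectionally relative to DMSO. Total protein by SRB in parallel cultures tracked cytotoxicity.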

[2] = read-out: Vascular cell adhesion molecule 1 (VCAM1), VCAM1 (gene 7412); assay: BSK_4H_VCAM1: BioMAP Diversity Plus: 4H Assay for Vascular cell adhesion molecule 1 (VCAM1) Biomarker Activity (AID 2283033); details: primary human endothelial cells (HUVEC); actives raise or lower the signal
Outline: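 Primary human umbilical vein endothelial cells, 4H stimulation system, treated for 24 h; cell-surface VCAM-1 quantified by ELISA. Bidirectional fitting against DMSO; cytotoxicity tracked by SRB total-protein staining in parallel cultures.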

[3] = read-out: Interferon-gamma inducible Protein 10 (IP10), CXCL10 (gene 3627); assay: BSK_BE3C_IP10: BioMAP Diversity Plus: BE3C Assay for Interferon-gamma inducible Protein 10 (IP10) Biomarker Activity (AID 2283034); details: primary human bronchial epithelial cells; actives raise or lower the signal
Outline: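 Primary human bronchial epithelial cells, with IP-10 measured by ELISA 24 hours after chemical dosing. Bidirectional fit against DMSO; cytotoxicity checked by SRB total protein staining in parallel cultures.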

[4] = read-out: Transforming growth factor beta 1 (TGFb1), TGFB1 (gene 7040); assay: BSK_BE3C_TGFb1: BioMAP Diversity Plus: BE3C Assay for Transforming growth factor beta 1 (TGFb1) Biomarker Activity (AID 2283036); details: primary human bronchial epithelial cells; actives raise or lower the signal
Outline: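 Primary human bronchial epithelial cells dosed with chemical; TGF-b1 measured by ELISA 24 h after dosing. Bidirectional curve fitting against DMSO negative control; SRB total-protein staining in parallel cultures gauged cytotoxicity.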

[5] = read-out: Plasminogen activator inhibitor-1 (PAI1), SERPINE1 (gene 5054); assay: BSK_BE3C_PAI1: BioMAP Diversity Plus: BE3C Assay for Plasminogen activator inhibitor-1 (PAI1) Biomarker Activity (AID 2283037); details: primary human bronchial epithelial cells; actives raise or lower the signal
Outline: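 Primary human bronchial epithelial cells (BE3C system) exposed 24 h; PAI-1 quantified by ELISA. Parallel sulforhodamine B staining of total protein flags cytotoxicity. Bidirectional fit versus DMSO.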

[6] = read-out: urokinase plasminogen activator (uPA), PLAU (gene 5328); assay: BSK_BE3C_uPA: BioMAP Diversity Plus: BE3C Assay for urokinase plasminogen activator (uPA) Biomarker Activity (AID 2283038); details: primary human bronchial epithelial cells; actives raise or lower the signal;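 further: uPA protein level quantified by ELISA in cell cultures; uPA read one day after compound addition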
Outline: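 Bronchial epithelial cells (human, primary); chemical 24 h; uPA by ELISA; bidirectional fit vs DMSO. SRB (0.1%, after 10% TCA fixation, 560 nm) in parallel cultures for cytotoxicity.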

[7] = read-out: Urokinase-type plasminogen activator receptor (uPAR), PLAUR (gene 5329); assay: BSK_BE3C_uPAR: BioMAP Diversity Plus: BE3C Assay for Urokinase-type plasminogen activator receptor (uPAR) Biomarker Activity (AID 2283039); details: primary human bronchial epithelial cells; actives raise or lower the signal
Outline: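 Primary human bronchial epithelial cells dosed for 24 h; uPAR quantified by ELISA with bidirectional fitting against DMSO. Overt cytotoxicity assessed in parallel cultures by SRB total-protein staining (0.1% SRB, 560 nm).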

[8] = read-out: Interleukin-6 (IL6), IL6 (gene 3569); assay: BSK_CASM3C_IL6: BioMAP Diversity Plus: CASM3C Assay for Interleukin-6 (IL6) Biomarker Activity for (AID 2283040); details: primary human coronary artery smooth muscle cells; actives raise or lower the signal
[9] = read-out: Tissue plasminogen activator (tPA), PLAT (gene 5327); assay: BSK_BE3C_tPA: BioMAP Diversity Plus: BE3C Assay for Tissue plasminogen activator (tPA) Biomarker Activity (AID 2283041); details: primary human bronchial epithelial cells; actives raise or lower the signal
Outline: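 Primary human bronchial epithelial cells in the BE3C system, exposed to compound for 24 h. tPA was quantified by ELISA; DMSO served as baseline, with gain or loss of signal fitted. Cytotoxicity checked in parallel cultures by SRB total-protein staining.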

[10] = read-out: Interleukin-8 (IL8), CXCL8 (gene 3576); assay: BSK_CASM3C_IL8: BioMAP Diversity Plus: CASM3C Assay for Interleukin-8 (IL8) Biomarker Activity (AID 2283042); details: primary human coronary artery smooth muscle cells; actives raise or lower the signal;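 further: IL-8 protein level quantified by ELISA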
[11] = read-out: Human Leukocyte Antigen - DR isotype (HLADR), HLA-DRA (gene 3122); assay: BSK_CASM3C_HLADR: BioMAP Diversity Plus: CASM3C Assay for Human Leukocyte Antigen - DR isotype (HLADR) Biomarker Activity (AID 2283043); details: primary human coronary artery smooth muscle cells; actives raise or lower the signal;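 further: cell-surface HLA-DR protein level quantified by ELISA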
[12] = read-out: Macrophage colony-stimulating factor (MCSF), CSF1 (gene 1435); assay: BSK_CASM3C_MCSF: BioMAP Diversity Plus: CASM3C Assay for Macrophage colony-stimulating factor (MCSF) Biomarker Activity (AID 2283044); details: primary human coronary artery smooth muscle cells; actives raise or lower the signal;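 further: M-CSF protein amount quantified by ELISA after 24 h exposure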
[13] = read-out: Low-density lipoprotein receptor (LDLR), LDLR (gene 3949); assay: BSK_CASM3C_LDLR: BioMAP Diversity Plus: CASM3C Assay for Low-density lipoprotein receptor (LDLR) Biomarker Activity (AID 2283045); details: primary human coronary artery smooth muscle cells; actives raise or lower the signal;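 further: LDLR protein level on the cell surface quantified by ELISA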
[14] = read-out: Monocyte Chemoattractant Protein-1 (MCP1), CCL2 (gene 6347); assay: BSK_CASM3C_MCP1: BioMAP Diversity Plus: CASM3C Assay for Monocyte Chemoattractant Protein-1 (MCP1) Biomarker Activity (AID 2283046); details: primary human coronary artery smooth muscle cells; actives raise or lower the signal;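 further: MCP-1 level quantified by ELISA 24 h after dosing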
[15] = BSK_CASM3C_Proliferation: Cell Proliferation Assessment in the BioMAP Diversity Plus: CASM3C Assay (AID 2283047); details: primary human coronary artery smooth muscle cells;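 further: sulforhodamine B total protein stain as relative cell number at 560 nm; sub-confluent cells exposed 48 h before staining; fitted both ways against DMSO so gain or loss of cell number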
[16] = read-out: Monokine induced gamma interferon (MIG), CXCL9 (gene 4283); assay: BSK_CASM3C_MIG: BioMAP Diversity Plus: CASM3C Assay for Monokine induced gamma interferon (MIG) Biomarker Activity (AID 2283048); details: primary human coronary artery smooth muscle cells; actives raise or lower the signal;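 further: MIG protein level measured by ELISA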
[17] = read-out: serum amyloid A (SAA), SAA1 (gene 6288); assay: BSK_CASM3C_SAA: BioMAP Diversity Plus: CASM3C Assay for serum amyloid A (SAA) Biomarker Activity (AID 2283049); details: primary human coronary artery smooth muscle cells; actives raise or lower the signal;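 further: SAA protein level quantified by ELISA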
[18] = BSK_CASM3C_SRB: Viability Assessment in the BioMAP Diversity Plus: CASM3C Assay (AID 2283050); details: primary human coronary artery smooth muscle cells
[19] = read-out: Thrombomodulin, THBD (gene 7056); assay: BSK_CASM3C_Thrombomodulin: BioMAP Diversity Plus: CASM3C Assay for Thrombomodulin Biomarker Activity (AID 2283051); details: primary human coronary artery smooth muscle cells; actives raise or lower the signal;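 further: thrombomodulin protein level measured by ELISA 24 h after dosing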
[20] = read-out: Monokine induced gamma interferon (MIG), CXCL9 (gene 4283); assay: BSK_BE3C_MIG: BioMAP Diversity Plus: BE3C Assay for Monokine induced gamma interferon (MIG) Biomarker Activity (AID 2283035); details: primary human bronchial epithelial cells; actives raise or lower the signal;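 further: MIG protein measured by ELISA in BE3C cultures after 24 h of dosing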
Outline: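 ELISA read-out of MIG in human lung bronchial epithelial primary cultures, 24 h post-dosing. Bidirectional curve fit vs DMSO baseline.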

Measured: AC50

CCOC(=O)COc1cc(-n2ncc(C(F)(F)F)c(C)c2=O)c(F)cc1Cl
active: [7] 0.459 µM
not listed: [20]
inactive: all other assays above

CCSC(=O)N(CC(C)C)CC(C)C
inactive: all assays above

CC(C)(c1ccc(O)cc1)c1ccc(O)cc1
inactive: [1] | [2] | [3] | [4] | [5] | [6] | [7] | [8] | [9] | [10] | [11] | [12] | [13] | [14] | [15] | [16] | [17] | [18] | [19]
active: [2] 7.53 µM | [3] 9.06 µM | [5] 24.3 µM | [9] 8.08 µM | [19] 8.47 µM

CN(C)C(=O)Nc1ccc(Cl)c(Cl)c1
inactive: all assays above

Cc1nn(C)c(Oc2ccccc2)c1C=NOCc1ccc(C(=O)OC(C)(C)C)cc1
active: [1] 0.814 µM | [3] 11.7 µM | [5] 7.02 µM | [15] 20 µM | [19] 16.3 µM
inactive: all other assays above

S=C([S-])NCCNC(=S)[S-].[Mn+2]
active: [1] 30.5 µM | [8] 12.2 µM | [15] 29.9 µM | [19] 27.1 µM
not listed: [20]
inactive: all other assays above
